In the library only some 3.3% were active in any assay of this set; here they are far more common.
SARS PLP yeast = qHTS of Yeast-based Assay for SARS-CoV PLP; S. cerevisiae expressing SARS-CoV PLpro, growth rescue; Potency, µM (titrated, usually from 32.9 µM), actives largely listed as activators; 0.19% of 330,000 active; calls by dose curve; further: nearly all actives have a fitted effect of over 55% in size
Sm TGR inh = qHTS Assay for the Inhibitors of Schistosoma Mansoni Peroxiredoxins; Potency, µM (top dose mostly 114 µM), actives largely listed as inhibitors; purified TGR, DTNB reduction, TNB absorbance 405 nm; 3% of 360,000 active; further: nearly all actives have a fitted effect of over 60% in size
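Kinetic colorimetric format: TGR-catalysed, NADPH-driven DTNB reduction monitored via TNB absorbance. Enzyme dispensed at 20 nM; compound exposure 15 min at room temperature before reaction start.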
RE007 growth inh = qHTS Assay for Inhibitors of the HIV-1 protein Vpr; S. pombe RE007 Vpr strain, BacTiter-Glo ATP luminescence, 24 h; Potency, µM (series often up to 92.2 µM), hits mostly inhibitors; 0.21% of 360,000 active; AID 651644, 2012; active means well fitted falling curve with a large enough effect; inconclusive means small, poorly fitted or top-dose-only effect; inactive means no such curve, though single readings can be large or run the other way; further: nearly all actives have a fitted effect of over 50% in size
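Fission yeast strain RE007, carrying one chromosomally integrated HIV-1 vpr copy, was seeded at OD 0.01 in PMG+AL medium with 23 nL pinned compound. After 24 h at 30 °C and 99% humidity, viability was read by BacTiter-Glo luminescence.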
Tb PYK inh = qHTS of Trypanosoma Brucei Inhibitors; pyruvate kinase (Trypanosoma brucei), Q57TT1; TbPYK enzyme, Kinase-Glo Plus ATP luminescence, 45 min; Potency, µM (series often up to 76.8 µM), actives largely listed as inhibitors; 0.12% of 410,000 active; further: nearly all actives have a fitted effect of over 50% in size
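ADP (130 uM final) triggers the TbPYK reaction after compound addition; incubation is 45 min at room temperature. Kinase-Glo Plus is then added and luminescence imaged. Normalized data are fitted to concentration-effect curves.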
AmpC detergent = qHTS Inhibitors of AmpC Beta-Lactamase (assay with detergent) | P00811 | AmpC hydrolysis of nitrocefin, absorbance 480 nm, 0.01% Triton | Potency, µM (top dose mostly 114 µM), hits mostly inhibitors | 0.041% of 370,000 active | AID 485294, 2010; further: nearly all actives have a fitted effect of over 25% in size
Target sequence (P00811 whole entry, looked up): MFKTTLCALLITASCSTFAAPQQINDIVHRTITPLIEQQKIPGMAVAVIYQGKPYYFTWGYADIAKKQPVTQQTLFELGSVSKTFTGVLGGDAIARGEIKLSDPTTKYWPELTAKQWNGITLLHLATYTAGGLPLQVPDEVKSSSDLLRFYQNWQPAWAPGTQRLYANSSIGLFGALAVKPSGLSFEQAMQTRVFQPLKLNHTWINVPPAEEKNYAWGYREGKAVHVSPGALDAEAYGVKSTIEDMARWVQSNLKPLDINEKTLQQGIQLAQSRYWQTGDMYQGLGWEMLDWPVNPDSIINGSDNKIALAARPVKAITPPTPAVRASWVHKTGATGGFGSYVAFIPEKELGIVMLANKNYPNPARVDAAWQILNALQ
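20 mM phosphate pH 7.0 + 0.01% (detergent screen) or 0.0001% Triton X-100; 5.3 nM AmpC reagent; cpd preinc 15 min RT; nitrocefin (800 uM stock) to start; A480 q20 s × 4 min; Activity was normalised to no-enzyme and no-compound control wells.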
AmpC no deterg = qHTS Inhibitors of AmpC Beta-Lactamase (assay without detergent); AmpC nitrocefin hydrolysis, absorbance 480 nm, 0.0001% Triton; Potency, µM (top dose mostly 57.1 µM), usual class: inhibitors; 0.52% of 330,000 active; further: nearly all actives have a fitted effect of over 20% in size
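20 mM phosphate pH 7.0 + 0.01% (detergent screen) or 0.0001% Triton X-100; 5.3 nM AmpC reagent; cpd preinc 15 min RT; nitrocefin (800 uM stock) to start; A480 q20 s × 4 min; Activity was normalised to no-enzyme and no-compound control wells.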
Numbers stand for hits; i = inactive; ? = inconclusive; nt = not tested or not shown; ! = not active in a repeat; [ ] = another dose, or the depositor's remark. Unless noted, the call rests on the fitted dose curve; in most records, active means well fitted curve in the direction sought with a large enough effect; inconclusive means small, poorly fitted or top-dose-only effect, or another doubt; inactive means no such curve, though single readings can be large; an effect the other way counts as inactive or inconclusive.

SMILES | SARS PLP yeast | Sm TGR inh | RE007 growth inh | Tb PYK inh | AmpC detergent | AmpC no deterg
S=c1[nH]nc(-c2ccco2)n1C1CCCCC1 | i | i | i | ? | ? | i
COc1ccc(N2CCN(C(=O)c3ccc4c(c3)NC(=O)C(CSCc3cccc(F)c3)N4)CC2)cc1 (stereo not given) | ? | 45µM | nt | nt | i | i
O=C(Cc1ccc(S(=O)(=O)N2CCOCC2)s1)NCC(=O)Nc1ccccc1Br | i | 56µM | i | i | i | i
COc1cc(/C=C/CN2CCN(CCC(C)C)C(CCO)C2)ccc1O (stereo not given) | i | 13µM | i | i | i | i
CCOc1ccc(OCC)c(NC(=O)C2C3C=CC(O3)C2C(=O)NCc2ccco2)c1 (stereo not given) | i | 50µM | i | i | i | i
CCCCn1nc2cc(C(=O)NCC3CC3)ccc2c1OCC | i | i | i | i | i | i
COCCN1CCn2c(nc3cc([N+](=O)[O-])ccc32)C1 | i | 40µM | i | i | i | i
CCCCN(C(=O)CCn1c(=O)oc2ccccc21)c1ccccc1 | i | 25µM! | i | i | i | i
CCc1ccc(OCC(=O)N(Cc2ccc(C)cc2)Cc2ccco2)cc1 | nt | i | nt | i | i | nt
CC1(c2nnc(-c3cccc(Cl)c3)o2)CC(c2cccc([N+](=O)[O-])c2)=NO1 (stereo not given) | i | 45µM | i | i | i | i
CN(C)NC1CCS(=O)(=O)C1 (stereo not given) | i | 1.6µM | i | i | i | i
CCn1cc(C(=O)NCc2ccco2)c(=O)c2cc(S(=O)(=O)N3CCCCCC3)ccc21 | ? | ? | i | i | i | i
Cc1ccc(N)cc1O | i | 6.3µM | i | i | i | i
C#CCOCCOCCOCCNc1nc(N2CCN(C(=O)[C@H]([C@@H](C)CC)n3cc([C@@H](N)Cc4ccc(O)cc4)nn3)CC2)nc(N2CCN(C(=O)[C@H](CCCCN)n3cc([C@@H](N)CC(C)C)nn3)CC2)n1 | i | 12.6µM | nt | nt | i | i
CN(C)S(=O)(=O)c1cc(NC2CC(=O)N(c3ccc(F)cc3)C2=O)ccc1Cl (stereo not given) | i | 25.1µM | i | i | i | i
O=C(CN1CCN(CCN2C(=O)c3cccc4cccc(c34)C2=O)CC1)c1ccc(Cl)cc1 | i | 14.1µM | nt | nt | i | i
COc1ccccc1Oc1c(C)oc2cc(OC(=O)c3ccco3)ccc2c1=O | i | i | i | i | i | i
CCC(C)(C)NC(=O)C1CCC(CNS(=O)(=O)c2ccc3c(c2)CC(C)N3C(C)=O)CC1 (stereo not given) | nt | i | nt | i | i | nt
CC(C)CNc1ncnc2c1sc1nc(N3CCOCC3)c3c(c12)CC(C)(C)OC3 | i | i | i | i | i | i
COc1ccc(CCNC(=O)NCc2noc3ccc(C)cc23)c(OC)c1 | nt | i | nt | i | i | nt
COc1ccc(C2CC(=O)c3cc(-c4nc(-c5cccc([N+](=O)[O-])c5)cs4)c(=O)n(-c4ccccc4N)c3C2)cc1 (stereo not given) | nt | i | nt | i | i | nt
Oc1ccc2ccccc2c1CN1CCN(C/C=C/c2ccccc2)CC1 | i | 2.82µM | i | i | i | i
NC(Cc1c[nH]c2ccccc12)C(=O)NCc1ccccc1 (stereo not given) | i | i | i | i | i | i
COCCCNC(=O)c1[nH]c2cc(OC)ccc2c1Sc1ccc(C)cc1 | nt | i | nt | i | i | nt
CCCSCCCNC(=O)C1CCN(c2nn3cc(-c4ccc(F)cc4)nc3s2)CC1 | nt | i | nt | i[15.4 µM] | i | nt
SMILES | SARS PLP yeast | Sm TGR inh | RE007 growth inh | Tb PYK inh | AmpC detergent | AmpC no deterg
COc1cc(NC(=O)CSc2ccc(-c3ccco3)nn2)cc(OC)c1 | i | 32µM | i | ? | i | i
COc1cc(OC)c(-c2nn3c(-c4ccco4)nnc3s2)cc1OC | i | 11µM | i | i | i | i
Oc1ccc(/C=N/Nc2nc(-c3ccc(Cl)cc3)cc(C(F)(F)F)n2)cc1 | i | i | i | i | i | 15.8µM
Cn1c(=O)c2c(SCC(=O)N3CCCc4ccccc43)nc(CC(C)(C)C)nc2n(C)c1=O | i | i | i | i | ? | i
CC(C)c1ccc(NC(=O)C(Cc2ccccc2)NS(=O)(=O)c2ccc3c(c2)oc(=O)n3C)cc1 (stereo not given) | nt | i | nt | i | i | nt
COc1cccc(NC(=O)Cn2c(=O)n(-c3cccc(OC)c3)c(=O)c3c4c(sc32)CCCC4)c1 | nt | i | nt | i | i | nt
CCOC(=O)Oc1ccc(/C=C2\N=C(C)OC2=O)cc1 | i | 13µM | i | i | i | i
Cc1cccc(N(C(=O)Cn2nnc3ccccc32)C(C(=O)NC(C)(C)C)c2ccsc2)c1C (stereo not given) | ? | i | i | i | i | 0.22µM
CCOC(=O)c1sc(/S(C)=N\S(=O)(=O)c2cccc(Cl)c2)c2c1CCC=C2 (stereo not given) | i | 2.8µM | i | i | i | i
O=C(c1ccco1)N1CCN(c2nc3c(F)cc(F)cc3s2)CC1 | nt | i | nt | i | i | nt
CCOc1ccc(CCNC(=O)CCCc2nnc3n(CCCOC)c(=O)c4sccc4n23)cc1 | nt | i | nt | i | i | nt
CC[C@H]1CN(C)C[C@@]2(C(=O)OC)Cc3c([nH]c4ccccc34)C(=O)C[C@@H]12 | nt | nt | i | i | nt | nt
Cc1ccc(S(=O)(=O)N2CCOC23CCN(C(=O)c2cc(Cl)ccc2Cl)CC3)cc1 | i | i | i | i | i | i
CC(=O)NC1=C(NC2CCS(=O)(=O)C2)C(=O)c2ccccc2C1=O (stereo not given) | i | 0.71µM | i | ? | i | i
CC(C)C(NC(=O)C(CC(=O)O)NC(=O)C(CCCCN)NC(=O)C(N)CCCN=C(N)N)C(=O)NC(Cc1ccc(O)cc1)C(=O)O (stereo not given) | nt | nt | nt | i | nt | nt
COc1cccc(NC(=O)CSc2cccc[n+]2[O-])c1 | i | nt | i | i | nt | i
COc1cccc(NC(=O)Cn2c(=O)n(Cc3ccc4c(c3)OCO4)c(=O)c3oc4ccccc4c32)c1 | nt | i | nt | i | i | nt
Cc1ccccc1CC1(CO)CCCN(C(=O)c2ccoc2)C1 (stereo not given) | nt | nt | i | i | nt | nt
Cc1cc(C)c(NC(=O)CSc2nc3c(c(=O)n2C)SC(C)C3)c(C)c1 (stereo not given) | i | i | i | i | i | 3.16µM
